{
  "source": "PubChem BioAssay (NCI)",
  "note": "About 83,000 compounds went through this panel and 20% of them were active in at least one assay; those are over-represented in the sample as a whole.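 Percent growth is the endpoint: 0 to 100 indicates growth inhibition (40 means 60% inhibition), 0 means no net growth, and negative values indicate cell death.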 Activity calls are given as the source filed them. How the source made its calls: active means growth percent below 10; inactive means the rest.",
  "data": [
    {"tested_on": "HL-60(TB) leukemia", "assay": "NCI-60 one-dose screen, 48 h (100 = growth as untreated, 0 = no growth, -100 = all killed)", "settings": "10 µM unless noted", "values": [
      {"compound": "N#Cc1c(-c2ccccc2)nc2c(c(-c3ccccc3)nn2-c2ccccc2)c1-c1ccc(N2CCCCC2)cc1", "growth": "95.8% (inactive)"},
      {"compound": "Cc1cc(-c2noc(C(F)(F)F)n2)ccc1N1CCN(c2cc(C(=O)N(C)C)no2)CC1", "growth": "49.7% (inactive)"},
      {"compound": "COc1ccc2c(c1)NC(=O)CN2c1nc(NC2CC2)nc2ccccc12", "growth": "-5.55% (active)"},
      {"compound": "COc1cc(-c2nc3sccn3c2-c2ccnc(NCCNS(=O)(=O)c3ccc(F)cc3)n2)ccc1F", "growth": "-17.4% (active)"},
      {"compound": "COc1cc(Nc2ncccc2/C=C/C(=O)c2cc(OC)c(OC)c(OC)c2)cc(OC)c1OC", "growth": "73.1% (inactive)"},
      {"compound": "Cc1c(O)cc(-c2cnc(N/N=C\\c3ccc(Cl)cc3)s2)c(O)c1C", "growth": "-3.05% (active)"},
      {"compound": "CC[C@@H]1C(=O)N(C)c2cnc(Nc3ccc(C(=O)NC4CCC(N5CCN(CC6CC6)CC5)CC4)cc3OC)nc2N1C(C)C", "note": "(stereo not given in full)", "growth": "-48.5% (active)"},
      {"compound": "O=C(Nc1ccc(Cl)cc1)N1CCN(c2ccc3nncn3n2)CC1", "growth": "-65.2% (active)"},
      {"compound": "FC(F)(F)c1cccc(Oc2ccc(Nc3ncnc4ccc(OCCCN5CCOCC5)cc34)cc2Cl)c1", "growth": "32.8% (inactive)"},
      {"compound": "O=C(NCCNc1nccc(-c2c(-c3cccc(O)c3)nc3sccn23)n1)Nc1cccc(C(F)(F)F)c1", "growth": "36.4% (inactive)"},
      {"compound": "COC(=O)[C@H](Cc1cn(C)cn1)NC(=O)[C@H](Cc1ccccc1)NC(=O)Nc1cc(C(F)(F)F)cc(C(F)(F)F)c1", "growth": "-67.9% [100 µM] (active)"},
      {"compound": "CCCCNC(=O)Oc1ccc(/C(=C(\\C)c2ccccc2)c2ccc(OCCN(CC)CC)cc2)cc1", "growth": "21.3% (inactive)"},
      {"compound": "CCCN1C(=O)/C(=c2\\sc3n(c2=O)C2C(NN=3)N(CC)C(=O)N2CC)c2ccccc21", "note": "(stereo not given)", "growth": "-40.8% (active)"},
      {"compound": "COc1ccc(-c2nc3sccn3c2-c2nc3c([nH]2)C(=O)c2ccccc2C3=O)cc1", "growth": "94% (inactive)"},
      {"compound": "COc1cc2c3c(n([C@H]4CCOC4)c(=O)c2cc1OC)-c1cc2c(cc1C3=O)OCO2", "growth": "25% (inactive)"},
      {"compound": "CCOC(=O)c1cc(C(=O)c2cc(OC)cc(OC)c2)n2ccc3ccccc3c12", "growth": "103% (inactive)"},
      {"compound": "COc1cc(-c2nn(-c3ccc(NC(=O)Nc4cc(C(F)(F)F)cc(C(F)(F)F)c4)cc3)cc2-c2ccncc2)ccc1Cl", "growth": "4.78% (active)"},
      {"compound": "CCOC(=O)c1noc2c1CCc1cn(Cc3cc(OC)cc(OC)c3)cc1-2", "growth": "77.1% (inactive)"},
      {"compound": "O=C1C(=O)c2ccccc2C(O)=C1CCCc1ccc(C2CCCCC2)cc1", "growth": "30.6% (inactive)"},
      {"compound": "COc1ccc(-c2cc(-c3ccc(Nc4nc(Nc5ccccc5)nc(Nc5ccc(Cl)cc5)n4)cc3)nc(N)n2)cc1", "growth": "101% (inactive)"},
      {"compound": "CC1C(/C=N/Nc2ccccc2)C(C#N)(C#N)C1(C#N)C#N", "note": "(stereo not given)", "growth": "54.3% (inactive)"},
      {"compound": "COc1cc(-c2ccc(-c3ccc(C(=N)N)s3)s2)cc(OC)c1OC", "growth": "-56.6% (active)"},
      {"compound": "CCOC(=O)c1cnc2cc(Cl)c(F)cc2c1Nc1cccc(NS(C)(=O)=O)c1", "growth": "105% (inactive)"},
      {"compound": "O=C(CC1Sc2ccccc2NC1=O)NNc1cccc(Cl)c1Cl", "note": "(stereo not given)", "growth": "9.18% (active)"},
      {"compound": "Nc1nc2cc(O)ccc2n2cc3c(F)cccc3c12", "growth": "21.7% (inactive)"},
      {"compound": "CC(=O)C1C(=O)C(=O)N(c2ccc(Cl)c(Cl)c2)C1=O", "note": "(stereo not given)", "growth": "98.6% (inactive)"},
      {"compound": "C=CCn1c(SCC(=O)Nc2ccc(C(=O)/C=C/c3cc(OC)c(OC)c(OC)c3)cc2)nnc1-c1cc(-c2ccc(S(N)(=O)=O)cc2)nc2ccccc12", "growth": "57.5% (inactive)"},
      {"compound": "C/C(=N\\N1CC(=O)NC1=O)c1ccc([N+](=O)[O-])o1", "growth": "62.7% (inactive)"},
      {"compound": "CCOC(=O)c1cnn(-c2ccc(S(N)(=O)=O)cc2)c1N", "growth": "92.9% (inactive)"},
      {"compound": "N#Cc1nc(-c2cccc(Br)c2)cc(-c2ccc(Nc3nc(N4CCCCC4)nc(N4CCCCC4)n3)cc2)c1N", "growth": "-16.4% (active)"},
      {"compound": "C=Cc1cnc(Nc2ccc(OC)cc2)nc1NCCCNC(=O)C1CCC1", "growth": "14.6% (inactive)"},
      {"compound": "CCCCCCCCCNCCCCCCCCC", "growth": "28.6% (inactive)"},
      {"compound": "Oc1c(I)cc(-c2nc3ccccc3s2)cc1CN(Cc1ccccn1)Cc1ccccn1", "growth": "2.06% (active)"},
      {"compound": "Cc1ccc(S(=O)(=O)NC(CCC(=O)Nc2ccc(Cl)cc2)C(=O)Nc2ccc(Cl)cc2)cc1", "note": "(stereo not given)", "growth": "24.1% (inactive)"},
      {"compound": "COc1cnc2c(c1)C(=O)c1c-2n(CCCN2CCN(C)CC2)c(=O)c2cc(Cl)ccc12", "growth": "50.6% (inactive)"},
      {"compound": "Nc1ncccc1O", "growth": "51.6% (inactive)"},
      {"compound": "CC(C)(O)CC(=O)NCCn1ccc2ncnc(Nc3ccc(Oc4cccc(C(F)(F)F)c4)c(Cl)c3)c21", "growth": "2.51% (active)"},
      {"compound": "COc1cc(NC(=O)c2cncnc2Nc2ccc3c(ccn3Cc3ccccn3)c2)cc(OC)c1", "growth": "4.49% (active)"},
      {"compound": "C#Cc1cccc(Nc2ncnc3ccc(NC(=O)c4ccccc4)cc23)c1", "growth": "71.9% (inactive)"},
      {"compound": "O=C(O)CSc1ccc(NCc2oc(CO)cc(=O)c2O)cc1", "growth": "69.3% (inactive)"}
    ]}
  ]
}
